Experimental data: the supplement of paper PMC10849652
About 8,800 targets were measured; listed, in parts, are those with a hit and a random draw of the rest. About 0.5% of all pairs of compound and target were hits. A number with no mark means an inactive call.

Key:
Assay in all cases: log2 fold change, soluble protein after heating vs DMSO (PISA); higher = thermal stabilisation; K562 lysate, 10 uM; active = over 0.2 and 3.5 SD of the protein, either way, in both replicates (recomputed)
erlotinib = compound: C#Cc1cccc(Nc2ncnc3cc(OCCOC)c(OCCOC)cc23)c1 [erlotinib]
Method in brief: (§1)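 Pellets of K562 cells were dounce-homogenised in PBS pH 7.4 with 1 mM MgCl2, and the crude extract was held at 1 mg/mL protein for a 30 min treatment with 10 μM compound. Aliquots were heated for 3 min over 48°C-58°C and pooled before NP-40 was added to 0.5% at 4°C. The supernatant from 21,000xg for 90 min was quantified by TMTpro 16plex LC-MS/MS with channel sums equalised. Values are reported from duplicates as log-two fold change in thermal stability relative to solvent controls.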

[1] = compound: C/C(=N\NC(=O)C1=CC(=CC=C1)S(=O)(=O)N2CCOCC2)/C3=C(C=CC(=C3)Cl)O
Method in brief: as §1

[2] = compound: C1=CC(=CC=C1C2=NC3=C(N2)C=C(C=C3)C(=O)N)OC4=CC=C(C=C4)Cl
Method in brief: as §1

[3] = compound: C1=CC2=C(C=CC(=C2)/C=C\3/C(=O)NC(=NCC4=CC=CS4)S3)N=C1
Method in brief: as §1

[4] = compound: C1=CC2=NC=CN=C2C=C1/C=C/3\C(=O)NC(=O)S3
Method in brief: as §1

[5] = compound: C1=CC=C(C=C1)C2=NC(=C(N2)C3=CC=NC=C3)C4=CC(=C(C=C4)Cl)O
Method in brief: as §1

[6] = compound: C1=CC=C2C(=C1)C3=NNC4=CC=CC(=C43)C2=O
Method in brief: as §1

[7] = compound: C1CCN(C1)C(=O)NC2=CC=CC(=C2)NC3=NC=C(C(=N3)NCCC4=CN=CN4)Br
Method in brief: as §1

[8] = compound: C1CN(CCC1(CC2=CC=C(C=C2)Cl)N)C3=NC=NC4=C3C=CN4
Method in brief: as §1

IRAK-1-4 Inhibitor I = compound: C1COCCN1CCN2C3=CC=CC=C3N=C2NC(=O)C4=CC(=CC=C4)[N+](=O)[O-] [IRAK-1-4 Inhibitor I]
Method in brief: as §1

ibrutinib = compound: C=CC(=O)N1CCC[C@@H](n2nc(-c3ccc(Oc4ccccc4)cc3)c3c(N)ncnc32)C1 [ibrutinib]
Method in brief: as §1

[9] = compound: CC(=O)c1cnc2ccc(-c3cc(Cl)c(O)c(Cl)c3)nc2c1N[C@H]1CC[C@H](CN(C)C)CC1
Method in brief: as §1

ralimetinib = compound: CC(C)(C)Cn1c(N)nc2ccc(-c3[nH]c(C(C)(C)C)nc3-c3ccc(F)cc3)nc21 [ralimetinib]
Method in brief: as §1

[10] = compound: CC(C)(O)CC(=O)NCCn1ccc2ncnc(Nc3ccc(Oc4cccc(C(F)(F)F)c4)c(Cl)c3)c21
Method in brief: as §1

[11] = compound: CC(C)C1=C2N=C(C=C(N2N=C1)NCC3=CC=CC=C3)NCCCCCCN
Method in brief: as §1

[12] = compound: CC1=C(C(CC(=O)N1)C2=CC=C(C=C2)C(F)(F)F)C(=O)NC3=C(C=C4C(=C3)C=NN4)F
Method in brief: as §1

[13] = compound: CC1=C(C2=C(C=C1)C(=O)C3=CC=CC=C3N2CCCN)C
Method in brief: as §1

[14] = compound: CC1=C(C=C(C=C1)NC(=O)C2=CC(=CC=C2)C(C)(C)C#N)NC3=CC4=C(C=C3)N=CN(C4=O)C
Method in brief: as §1

[15] = compound: CC1=C(C=C(C=C1)NC(=O)C2=CC(=CC=C2)N(C)C)NC(=O)C3=CC=C(C=C3)O
Method in brief: as §1

[16] = compound: CC1=CC=C(C=C1)SC2=C3C=C(SC3=CN=C2)C(=O)N
Method in brief: as §1

Chain of UniProt Q9Y2W6 (Q9Y2W6 whole entry, looked up): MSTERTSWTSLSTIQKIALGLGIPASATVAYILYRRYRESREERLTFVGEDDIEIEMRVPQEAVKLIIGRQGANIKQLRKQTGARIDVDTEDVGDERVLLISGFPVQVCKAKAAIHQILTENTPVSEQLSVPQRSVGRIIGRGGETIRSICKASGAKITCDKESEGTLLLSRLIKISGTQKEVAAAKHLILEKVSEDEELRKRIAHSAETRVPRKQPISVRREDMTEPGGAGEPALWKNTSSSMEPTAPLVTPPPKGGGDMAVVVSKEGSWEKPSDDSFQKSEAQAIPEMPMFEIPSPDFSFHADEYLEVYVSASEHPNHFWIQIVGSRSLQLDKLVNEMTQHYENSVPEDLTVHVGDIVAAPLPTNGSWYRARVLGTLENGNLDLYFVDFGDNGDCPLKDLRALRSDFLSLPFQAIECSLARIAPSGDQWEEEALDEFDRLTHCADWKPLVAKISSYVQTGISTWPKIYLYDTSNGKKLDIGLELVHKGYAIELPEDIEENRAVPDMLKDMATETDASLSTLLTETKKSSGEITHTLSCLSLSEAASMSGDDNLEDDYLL
Chain of UniProt Q86UE8 (Q86UE8 whole entry, looked up): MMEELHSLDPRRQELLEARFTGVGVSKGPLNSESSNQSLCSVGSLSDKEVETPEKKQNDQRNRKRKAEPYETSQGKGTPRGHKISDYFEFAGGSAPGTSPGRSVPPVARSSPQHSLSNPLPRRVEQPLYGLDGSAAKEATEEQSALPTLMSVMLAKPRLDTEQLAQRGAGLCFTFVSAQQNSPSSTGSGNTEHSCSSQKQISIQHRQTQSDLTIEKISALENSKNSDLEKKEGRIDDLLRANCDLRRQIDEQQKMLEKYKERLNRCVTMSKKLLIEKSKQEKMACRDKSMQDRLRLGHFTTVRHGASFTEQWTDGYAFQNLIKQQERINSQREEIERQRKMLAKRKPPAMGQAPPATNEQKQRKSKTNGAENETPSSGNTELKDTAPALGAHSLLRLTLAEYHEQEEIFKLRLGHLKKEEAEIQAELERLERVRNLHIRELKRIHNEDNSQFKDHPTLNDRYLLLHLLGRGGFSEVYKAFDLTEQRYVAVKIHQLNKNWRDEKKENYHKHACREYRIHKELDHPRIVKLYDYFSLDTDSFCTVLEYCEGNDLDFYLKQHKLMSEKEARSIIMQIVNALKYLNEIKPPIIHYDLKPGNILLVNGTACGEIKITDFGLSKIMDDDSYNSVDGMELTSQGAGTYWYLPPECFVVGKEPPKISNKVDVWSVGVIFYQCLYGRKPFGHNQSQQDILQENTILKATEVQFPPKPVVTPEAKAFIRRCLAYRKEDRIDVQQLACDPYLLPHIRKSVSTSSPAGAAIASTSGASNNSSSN
Chain of UniProt P15923 (P15923 whole entry, looked up): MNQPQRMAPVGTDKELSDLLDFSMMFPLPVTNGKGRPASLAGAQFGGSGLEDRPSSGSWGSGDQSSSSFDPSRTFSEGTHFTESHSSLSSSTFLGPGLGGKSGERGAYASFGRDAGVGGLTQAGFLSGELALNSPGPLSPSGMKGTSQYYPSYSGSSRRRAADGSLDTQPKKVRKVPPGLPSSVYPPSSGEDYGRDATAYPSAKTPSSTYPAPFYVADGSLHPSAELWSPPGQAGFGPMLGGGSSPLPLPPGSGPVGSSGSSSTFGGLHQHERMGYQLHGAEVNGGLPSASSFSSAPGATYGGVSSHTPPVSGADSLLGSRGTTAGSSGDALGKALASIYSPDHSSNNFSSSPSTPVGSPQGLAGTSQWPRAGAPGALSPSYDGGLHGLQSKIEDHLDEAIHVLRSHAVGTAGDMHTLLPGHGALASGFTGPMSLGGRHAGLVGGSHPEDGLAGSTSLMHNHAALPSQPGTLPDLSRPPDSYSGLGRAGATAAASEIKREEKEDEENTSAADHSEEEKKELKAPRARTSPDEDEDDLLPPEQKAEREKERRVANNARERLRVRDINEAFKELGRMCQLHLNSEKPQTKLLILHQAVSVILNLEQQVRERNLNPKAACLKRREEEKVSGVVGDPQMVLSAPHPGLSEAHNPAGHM
Chain of UniProt Q9UGJ1 (Q9UGJ1 whole entry, looked up): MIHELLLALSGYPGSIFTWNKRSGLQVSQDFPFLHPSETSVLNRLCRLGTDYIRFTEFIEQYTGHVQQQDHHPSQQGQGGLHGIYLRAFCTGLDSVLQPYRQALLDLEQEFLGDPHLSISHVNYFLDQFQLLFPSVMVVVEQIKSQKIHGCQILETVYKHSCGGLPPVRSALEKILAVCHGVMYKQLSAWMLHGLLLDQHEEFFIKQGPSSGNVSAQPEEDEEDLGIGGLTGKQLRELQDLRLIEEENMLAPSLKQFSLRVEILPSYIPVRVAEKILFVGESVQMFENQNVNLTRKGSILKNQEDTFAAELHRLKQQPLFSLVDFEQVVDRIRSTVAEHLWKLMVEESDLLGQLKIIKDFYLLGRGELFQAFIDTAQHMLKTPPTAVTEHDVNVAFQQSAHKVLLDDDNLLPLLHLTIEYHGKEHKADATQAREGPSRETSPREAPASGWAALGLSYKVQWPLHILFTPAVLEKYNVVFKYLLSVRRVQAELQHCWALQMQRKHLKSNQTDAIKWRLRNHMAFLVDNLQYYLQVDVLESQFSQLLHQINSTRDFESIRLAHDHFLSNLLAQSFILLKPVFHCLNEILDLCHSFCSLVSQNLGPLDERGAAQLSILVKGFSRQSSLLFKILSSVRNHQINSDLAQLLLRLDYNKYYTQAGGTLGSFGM
Chain of UniProt O94842 (O94842 whole entry, looked up): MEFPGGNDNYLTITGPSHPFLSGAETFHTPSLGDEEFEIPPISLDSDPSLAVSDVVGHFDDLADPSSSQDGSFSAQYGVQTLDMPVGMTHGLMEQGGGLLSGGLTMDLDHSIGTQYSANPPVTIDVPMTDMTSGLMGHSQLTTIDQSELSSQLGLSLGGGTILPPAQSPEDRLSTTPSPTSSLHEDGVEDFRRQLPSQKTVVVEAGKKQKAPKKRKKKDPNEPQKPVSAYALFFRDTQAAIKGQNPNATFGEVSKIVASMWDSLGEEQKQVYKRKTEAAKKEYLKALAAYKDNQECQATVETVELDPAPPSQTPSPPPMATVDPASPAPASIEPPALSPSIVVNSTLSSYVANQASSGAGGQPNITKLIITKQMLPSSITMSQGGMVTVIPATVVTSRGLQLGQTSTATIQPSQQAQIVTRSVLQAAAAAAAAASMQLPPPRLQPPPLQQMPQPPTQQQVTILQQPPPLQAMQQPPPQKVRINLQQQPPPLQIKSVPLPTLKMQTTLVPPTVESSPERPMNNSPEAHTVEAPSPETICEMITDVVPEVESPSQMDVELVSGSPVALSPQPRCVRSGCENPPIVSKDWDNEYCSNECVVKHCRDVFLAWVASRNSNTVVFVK
Chain of UniProt Q15386 (Q15386 whole entry, looked up): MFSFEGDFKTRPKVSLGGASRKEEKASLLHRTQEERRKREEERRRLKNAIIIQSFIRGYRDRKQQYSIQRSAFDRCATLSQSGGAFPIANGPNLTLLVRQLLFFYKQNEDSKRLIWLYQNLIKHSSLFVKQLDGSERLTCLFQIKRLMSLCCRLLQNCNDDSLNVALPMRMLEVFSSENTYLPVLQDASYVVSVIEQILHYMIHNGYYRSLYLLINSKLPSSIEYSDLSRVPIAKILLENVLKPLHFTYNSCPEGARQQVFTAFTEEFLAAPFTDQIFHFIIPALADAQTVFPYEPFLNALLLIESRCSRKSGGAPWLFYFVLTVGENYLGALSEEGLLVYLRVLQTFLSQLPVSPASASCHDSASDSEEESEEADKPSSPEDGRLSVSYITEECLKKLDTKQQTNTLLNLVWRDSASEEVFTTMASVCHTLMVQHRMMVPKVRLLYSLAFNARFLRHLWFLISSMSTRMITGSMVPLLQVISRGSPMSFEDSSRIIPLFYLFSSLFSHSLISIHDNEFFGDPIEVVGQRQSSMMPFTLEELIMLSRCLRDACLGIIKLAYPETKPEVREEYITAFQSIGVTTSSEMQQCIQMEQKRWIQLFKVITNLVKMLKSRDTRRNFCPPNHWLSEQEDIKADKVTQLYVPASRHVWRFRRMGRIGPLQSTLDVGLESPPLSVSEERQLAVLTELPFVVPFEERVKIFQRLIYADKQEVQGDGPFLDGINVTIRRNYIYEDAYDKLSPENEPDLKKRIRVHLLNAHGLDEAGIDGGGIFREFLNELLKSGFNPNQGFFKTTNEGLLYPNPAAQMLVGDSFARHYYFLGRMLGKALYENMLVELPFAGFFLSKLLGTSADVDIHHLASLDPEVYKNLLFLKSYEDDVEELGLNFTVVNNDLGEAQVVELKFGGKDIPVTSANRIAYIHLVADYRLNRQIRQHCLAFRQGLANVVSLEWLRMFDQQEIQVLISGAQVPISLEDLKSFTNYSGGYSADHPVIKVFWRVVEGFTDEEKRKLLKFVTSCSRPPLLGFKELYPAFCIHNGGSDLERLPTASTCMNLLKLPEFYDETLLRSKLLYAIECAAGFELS
Chain of UniProt P0DPH7 (P0DPH7 whole entry, looked up): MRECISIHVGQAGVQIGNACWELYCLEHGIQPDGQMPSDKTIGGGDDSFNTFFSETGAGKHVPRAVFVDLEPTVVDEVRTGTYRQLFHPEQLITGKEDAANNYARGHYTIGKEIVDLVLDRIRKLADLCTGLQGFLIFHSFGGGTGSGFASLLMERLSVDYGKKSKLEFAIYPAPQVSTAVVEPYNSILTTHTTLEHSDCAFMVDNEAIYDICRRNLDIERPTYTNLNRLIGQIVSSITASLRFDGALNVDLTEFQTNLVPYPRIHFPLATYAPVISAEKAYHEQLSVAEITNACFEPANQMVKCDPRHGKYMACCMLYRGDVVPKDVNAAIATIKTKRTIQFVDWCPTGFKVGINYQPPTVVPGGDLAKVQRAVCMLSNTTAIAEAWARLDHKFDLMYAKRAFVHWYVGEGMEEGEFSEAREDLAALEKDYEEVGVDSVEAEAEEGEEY
Chain of UniProt P11441 (P11441 whole entry, looked up): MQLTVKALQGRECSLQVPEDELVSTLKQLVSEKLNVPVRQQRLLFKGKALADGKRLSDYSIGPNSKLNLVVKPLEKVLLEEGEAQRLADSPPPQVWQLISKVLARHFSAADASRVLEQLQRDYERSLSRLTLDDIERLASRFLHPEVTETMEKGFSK

Target	log2 fold change (erlotinib)	log2 fold change [1]	log2 fold change [2]	log2 fold change [3]	log2 fold change [4]	log2 fold change [5]	log2 fold change [6]	log2 fold change [7]	log2 fold change [8]	log2 fold change (IRAK-1-4 Inhibitor I)	log2 fold change (ibrutinib)	log2 fold change [9]	log2 fold change (ralimetinib)	log2 fold change [10]	log2 fold change [11]	log2 fold change [12]	log2 fold change [13]	log2 fold change [14]	log2 fold change [15]	log2 fold change [16]
TCF3 (UniProt P15923)	0.027	-0.028	0.067	0.004	0.016	0.011	0.07	-0.005	0.022	0.04	0.001	0.027	0.014	-0.028	-0.005	-0.034	-0.074	-0.061	-0.045	-0.016
TDRKH (UniProt Q9Y2W6)	-0.067	0.023	-0.017	-0.018	-0.065	0.02	-0.086	-0.011	-0.022	0.047	-0.028	-0.023	0.033	-0.027	-0.02	0.003	-0.008	-0.006	-0.005	-0.035
TNIK isoform 4 (UniProt Q9UKE5)	-0.015	-0.037	-0.035	0.119	0.003	0.125	0.244	0.113	-0.031	-0.019	0.008	0.374 (active)	-0.024	-0.005	0.046	-0.013	-0.019	0.186	-0.012	-0.068
TRIM33 isoform 2 (UniProt Q9UPN9)	0.004	-0.016	0.014	0.004	-0.002	0.003	0.008	-0.03	0.006	-0.02	0.04	0.006	0.024	0.022	-0.026	0.01	0	-0.014	0.019	0.005
TRNAU1AP (UniProt Q9NX07)	0.019	0.083	-0.037	0.114	0.038	-0.028	-0.31	-0.071	0.015	-0.005	-0.013	-0.212	0.07	-0.045	0.039	-0.008	0.02	-0.035	0.034	0.021
UBE3C (UniProt Q15386)	0.035	-0.061	-0.067	0.011	-0.036	-0.01	-0.022	0.027	0.049	0	-0.011	0.024	0.012	-0.028	-0.011	0.005	0.04	-0.021	0.021	0.01
TLK2 isoform 2 (UniProt Q86UE8)	-0.071	-0.076	0.054	-0.006	0.014	0.001	0.171	-0.012	0.021	-0.058	-0.021	0.104	0.035	-0.018	0.007	-0.009	0.051	0	0.025	-0.055
TUBA3C (UniProt P0DPH7)	0.03	-0.605	0.039	-0.029	0.023	-0.023	-0.01	-0.011	0.036	0.037	-0.009	-0.007	0.041	-0.045	-0.047	0.002	0.029	-0.021	0.038	0.001
TUBGCP4 (UniProt Q9UGJ1)	-0.017	-0.017	-0.007	0.015	-0.018	-0.01	-0.028	0.133	0.045	0.052	0	-0.051	0.052	-0.037	0	0.021	-0.048	-0.002	0.05	0.043
TRIM23 (UniProt P36406)	-0.044	-0.022	0.037	0.014	0.034	0.493	-0.011	-0.017	0.105	0.183	-0.031	0.061	-0.102	-0.085	-0.056	0.026	-0.065	0.099	-0.22	-0.022
UBL4A (UniProt P11441)	-0.04	0.014	-0.069	0.005	0.087	0.021	0.04	0.024	-0.028	-0.042	0.056	0.055	0	0.049	0.009	-0.023	-0.02	-0.044	-0.002	0.025
TPP2 (UniProt P29144)	-0.001	-0.098	0.01	0.001	0.006	0	-0.02	-0.003	-0.005	-0.002	-0.018	-0.016	-0.002	0.014	-0.012	-0.013	0.003	0.008	0.012	0.002
UBE3B (UniProt Q7Z3V4)	-0.14	-0.218	-0.3	0.056	0.142	0.011	-0.022	-0.04	-0.12	0.019	0.041	0.019	0.02	-0.074	-0.112	0.068	0	-0.004	-0.022	0.023
TPM3 isoform 2 (UniProt P06753)	-0.075	-0.007	-0.065	-0.008	0.003	0.004	0.038	0.039	-0.074	-0.042	0.03	-0.007	-0.02	0.05	-0.034	-0.005	-0.019	-0.073	0.002	-0.006
TOX4 (UniProt O94842)	-0.016	-0.025	0.049	0.037	-0.052	0.04	-0.003	-0.014	0.053	-0.025	-0.009	0.054	0.009	-0.034	-0.008	0.024	-0.002	0.033	0.023	0.006
TTC38 (UniProt Q5R3I4)	0.037	0.015	0.009	0.039	0.007	0.035	-0.022	-0.003	0.068	-0.004	-0.049	0.033	0.008	0.007	-0.011	0.005	0.332 (active)	-0.013	0.067	0.014
